Data taken from PubChem BioAssay AID493098 (Sanford-Burnham Center for Chemical Genomics, 2011).
Several values for one entry are separate records, joined by “and”; a condition that tells them apart may be missing. Equal values may be shown once. About 1,700 (0.5%) of roughly 340,000 compounds were called active.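 The calls were made as follows: active = compounds whose inhibition of the agonist-driven luminescence signal at 20 µM reaches about 50% (limit read from the data); inactive = the rest.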 The sample as a whole holds a higher share of actives than the screen did.

Molecular target: C-C chemokine receptor type 6 (Homo sapiens) (UniProt P51684)
Assay: blockers of CCL20-driven beta-arrestin recruitment to CCR6 – cell-based, CHO-K1, luminescence, uHTS, primary screen (AID 493098);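 also: cells stimulated with CCL20 at 14 nM final; plate controls were DMSO with CCL20 for no effect and DMSO without agonist for full effect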
Conditions: CHO-K1 CCR6 PathHunter beta-arrestin, CCL20-stimulated, at 20 µM, active compounds read high

Sequence of C-C chemokine receptor type 6 (Homo sapiens) (P51684 whole entry, looked up): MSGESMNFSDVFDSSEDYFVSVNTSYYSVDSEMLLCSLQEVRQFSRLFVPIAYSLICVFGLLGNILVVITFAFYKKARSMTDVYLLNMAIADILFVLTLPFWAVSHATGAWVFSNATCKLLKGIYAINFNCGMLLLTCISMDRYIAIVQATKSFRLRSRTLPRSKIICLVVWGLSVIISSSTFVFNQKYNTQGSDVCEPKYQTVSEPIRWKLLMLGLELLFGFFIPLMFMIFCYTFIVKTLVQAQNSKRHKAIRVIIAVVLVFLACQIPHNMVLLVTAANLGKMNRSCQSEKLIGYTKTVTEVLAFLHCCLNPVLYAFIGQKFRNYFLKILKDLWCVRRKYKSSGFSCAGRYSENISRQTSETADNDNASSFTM

| SMILES | inhibition |
| --- | --- |
| O=c1nc(N/N=C/c2ccco2)cn[nH]1 | 3.85% (inactive) |
| COc1cccc(CN2CCN(Cc3ccc4cccc(F)c4n3)CC2CCO)c1 (stereo not drawn) | 11.8% (inactive) |
| Cc1cc(C(=O)N/N=C/c2cc([N+](=O)[O-])cc(C)c2O)n[nH]1 | 34.7% (inactive) |
| Cc1ccccc1C(=O)OC1OC(=O)C(Cl)=C1Nc1ccccc1 (stereo not drawn) | 17.2% (inactive) |
| Cc1ccc(CS(=O)(=O)c2ncc(Cl)c(C(=O)Nc3nnc(C)s3)n2)cc1 | -7.39% (inactive) |
| COc1ccc(NC(=O)CCCC(=O)c2ccccc2)cc1 | -6.21% (inactive) |
| Cc1cccc(C)c1N1CCN(S(=O)(=O)N2CCCCC2)CC1 | 18.8% (inactive) |
| COc1cc(CN2CC(C)CC(C)C2)cc([N+](=O)[O-])c1O (stereo not drawn) | 5.99% (inactive) |
| O=C(CSc1cccc2cccnc12)N/N=C/c1cccnc1 | 61.7% (active) |
| O=c1[nH]c(CN2CCN(S(=O)(=O)c3ccc4c(c3)OCCO4)CC2)nc2sc3c(c12)CCCC3 | 10.3% (inactive) |
| COC(=O)c1ccc([C@@H](O)[C@H](C)C(=O)CC(=O)OC(C)(C)C)cc1 | 0.65% (inactive) |
| COC(=O)Cc1ccc(NC(=S)NCc2ccccc2)cc1 | -10.8% (inactive) |
| CCCC(C(=O)OCCN(CC)CC)(c1ccccc1)c1ccccc1 | 11.6% (inactive) |
| O=[N+]([O-])c1ccc(N=NNc2ccc([N+](=O)[O-])cc2)cc1 | 58.2% (active) |
| CCC(CC)c1nnc(NC(=O)C2=COCCO2)s1 | -8.69% (inactive) |
| COc1ccc(OC)c(CCNC(=O)c2nn(C)c3c2CS(=O)(=O)c2ccccc2-3)c1 | 9.14% (inactive) |
| Cc1ccc2c(C)c(C(=O)N3CCC(N4CCC(C(=O)NC5CC5)CC4)CC3)oc2c1 | 1.71% (inactive) |
| CN1CCN(/N=C2/C(=O)Nc3ccc([N+](=O)[O-])cc32)CC1 | 7.16% (inactive) |
| CN(CCc1ccccn1)C(=O)c1ccc(OC2CCN(CCc3ccccc3)CC2)cc1 | 13.6% (inactive) |
| COc1ccc(-c2csc(Cc3nc(O)cs3)n2)cc1 | 68.3% (active) |

| SMILES | inhibition |
| --- | --- |
| N#C/C(=C\C1=C(N2CCOCC2)C(=C\c2ccccc2)/CC1)C(=O)Nc1ccccc1F | 37.8% (inactive) |
| CCN1CCC(O)(/C=C/c2ccc(C)cc2)C(C(=O)/C=C/c2ccc(C)cc2)C1 (stereo not drawn) | 63.6% (active) |
| CCN(CC)C(=O)c1nc[nH]c1C(=O)N(C)Cc1ccccc1 | 9.33% (inactive) |
| C#CCO[C@@H]1C[C@H](n2cnc3c(=O)[nH]c(NC(=O)C(C)C)nc32)O[C@@H]1CO | -6.43% (inactive) |
| C=CCC(C(=O)c1ccccc1)[N+](C)(C)CC=C (stereo not drawn) | -0.91% (inactive) |
| CC(=O)c1sc(N/N=C/c2ccc(C(C)C)cc2)nc1C | -0.42% (inactive) |
| O=C(C1CC1)N1N=C(c2ccc(Br)cc2)CC1(O)C(F)(F)F (stereo not drawn) | 2.39% (inactive) |
| Cc1ccc2oc(=O)c3cnn(CC(=O)N(Cc4ccco4)C4CCCCC4)c3c2c1 | 20.4% (inactive) |
| COc1cc2c(-c3ccc4c(c3)OCO4)c(-c3ccsc3)oc(=O)c2cc1OC | 21% (inactive) |
| CCOc1ccc(S(=O)(=O)N2CCCCC2)cc1NC(=O)CN1CCCC1c1cccs1 (stereo not drawn) | 13.2% (inactive) |
| O=C(CSc1ccc2nnc(-c3ccccc3)n2n1)N1CCCc2ccccc21 | -9.56% (inactive) |
| COc1ccc(C(=O)NC(=S)NNC(=O)c2c(-c3ccccc3)noc2C)cc1 | 32.9% (inactive) |
| C/C(=N\NC(=O)Cc1ccc(Cl)cc1)c1ccccn1 | 102% (active) |
| CC(NC(=O)c1ccccc1)C(=O)Nc1ccccc1 (stereo not drawn) | -0.64% (inactive) |
| CC(C)[C@H](NC(=O)N1CCn2c1nc1ccccc12)C(=O)NCCc1ccccc1 | 20.7% (inactive) |
| O=c1ccc2c(-c3ccccc3S(=O)(=O)O)c3ccc(O)c(O)c3oc-2c1O | 64.6% (active) |
| NS(=O)(=O)c1ccc(CCNS(=O)(=O)c2cccc3cccnc23)cc1 | 12.6% (inactive) |
| O=C(O)c1ccc(NN=CC2=C(N3CCOCC3)/C(=C/c3ccccc3)CC2)cc1 | -7.52% (inactive) |
| Nc1nnnn1/N=C/c1cc([N+](=O)[O-])ccc1O | 23.1% (inactive) |
| COC(=O)c1ccc(NCC(=O)c2ccccc2)cc1 | 72.6% (active) |

| SMILES | inhibition |
| --- | --- |
| CCC(=O)Nc1nc(C)c(C(=O)Nc2cccc(Cl)c2)s1 | 5.65% (inactive) |
| Cc1cc(Cl)c(S(=O)(=O)NCc2cccnc2)cc1OCC(N)=O | -11.7% (inactive) |
| CCOC(=O)c1cnc(Nc2nc3ccccc3o2)nc1CSC(=S)N1CCCCC1 | 66.8% (active) |
| C/C(N)=C(/C#N)C(=O)COC(=O)C1=NN(c2ccccc2)C(=O)CC1 | 7.03% (inactive) |
| CC1(C)C=Cc2c(ccc3c2OC[C@@H](c2ccc(O)cc2O)C3)O1 | -20.6% (inactive) |
| CCOc1cc(C(=O)OCC(=O)Nc2cccc(C)c2)ccc1OCC(=O)N1CCOCC1 | 1.35% (inactive) |
| CC(C)(C)CN1CCNC(=O)C1CC(=O)NC1Cc2ccccc2C1 (stereo not drawn) | -8.22% (inactive) |
| C=CCn1c(P(C)(=O)O)nc2ccccc21 | 2.22% (inactive) and 1.13% (inactive) |
| Cc1nc(C)c(-c2nnc(-c3cccc(S(=O)(=O)N(C)C)c3)o2)cc1C(=O)NN | 8.51% (inactive) |
| CCOc1ccc(NC(=O)COC(=O)C2CCC(=O)N2)c([N+](=O)[O-])c1 (stereo not drawn) | -15.3% (inactive) |
| COc1cc(CNc2ncn[nH]2)ccc1OCc1ccccc1C | -5.7% (inactive) |
| CC1CC2=C(CC1/C=N/NC(N)=S)C(C)(C)CCC2 (stereo not drawn) | 76.2% (active) |
| O=C(CC1OC(=O)c2ccccc21)NC1CCCCC1 (stereo not drawn) | 19.9% (inactive) |
| Oc1ccc2ccccc2c1N=Nc1nccs1 | 94.3% (active) |
| COc1ccc(NC(=O)c2oc3ccc(S(=O)(=O)N4CCOCC4)cc3c2C)cc1 | 8.2% (inactive) |
| CCn1nc(C)c(CN2CCN(Cc3ccc(OC)c(C)c3C)C(CCO)C2)c1C (stereo not drawn) | 5.51% (inactive) |
| COc1ccc(C(=O)NC(=S)NNC(=O)CCc2ccccc2)cc1 | 63.5% (active) |
| O=C(Nc1ccccc1Cl)/C(Cl)=C(\Cl)S(=O)c1ccccc1 (stereo not drawn) | 95.1% (active) |
